# Hits are enriched below; roughly 2.2% of the tested compounds scored in any of these assays.
# TDP-43 yeast inh – rescues yeast growth from TDP-43 toxicity; TDP-43 expressing yeast growth rescue, BacTiter-Glo, 24 h; Potency, µM (doses to about 46.1 µM), for the others: at the top dose growth rescue (activation), usual class: activators; 1.8% of 410,000 active; AID 652104; note: % of control where 0% means no effect; nearly all actives have a fitted effect of over 50% in size
#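 Readout is BacTiter-Glo luminescence of cell growth, so inhibitors register as activators. TDP-43-expressing yeast at OD600=0.02 in galactose medium, after raffinose pregrowth to mid-log, were incubated with compound for 24 hr at 30 deg C.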
# Mito fusion act – mitochondrial division inhibition or fusion activation; 0.23% of 320,000 active; Potency, µM (highest dose often 46.1 µM), for the others: at the top dose growth rescue (activation), most hits filed as activators; S. cerevisiae fusion-defective mutant growth rescue, CellTiterGlo 48 h; AID 485298; note: % of control where 0% means no effect; nearly all actives have a fitted effect of over 45% in size
#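 Compounds are tested for their ability to restore growth of mitochondrial fusion-defective yeast strains at non-permissive 37C in YPEG medium over 48 hours. Viability is quantified by luciferase luminescence.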
# aSyn yeast inh – rescues yeast growth from alpha-synuclein toxicity; Yeast expressing alpha-synuclein, growth rescue, BacTiter-Glo, 24 h; 0.14% of 370,000 active; AID 652106; Potency, µM (highest dose often 46.1 µM), without a hit: at the highest dose growth rescue (activation), actives largely listed as activators; note: % of control where 0% means no effect; nearly all actives have a fitted effect of over 65% in size
#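 Screening used galactose-induced yeast with toxic alpha-synuclein levels, exposed to compound for 24 hr at 30 deg C. Cell growth, read with BacTiter-Glo luminescence, gave the measured signal.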
# Abeta rescue – restores growth of yeast expressing A-beta42 peptide; yeast expressing A-beta42, growth rescue, OD600, 48 h; response scale: 0% DMSO, 100% iron-clioquinol control; Potency, µM (highest dose often 46.1 µM), most hits filed as activators; 0.063% of 410,000 active; AID 1347071; note: nearly all actives have a fitted effect of over 55% in size
#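 Growth rescue measured by 600 nm absorbance after 48 h yeast culture at 30 C with compound. Values normalized between DMSO and an equimolar ferric chloride plus clioquinol control.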
# FUS yeast rescue – rescues growth of FUS-expressing yeast | S. cerevisiae FUS-expressing, growth rescue, OD600, 24 h | 0.24% of 390,000 active | Potency, µM (top dose mostly 76.6 µM), actives largely listed as activators;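 note: plate controls were DMSO vehicle for no effect and reference control for full effect; nearly all actives have a fitted effect of over 55% in size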
#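 Compound concentration series was pinned onto galactose-induced FUS-expressing yeast seeded at OD 0.005. Plates sat 24hr at 30C; absorbance at 600 nm gave growth. DMSO served as background control.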
# Numbers without * were called inactive; i = inactive; ? = inconclusive; . = no result given; [ ] = another dose, or the depositor's remark. Calls come from the whole dose curve; as a rule, active = well fitted curve in the direction sought with a large enough effect; inconclusive = small, poorly fitted or top-dose-only effect, or another doubt; inactive = no such curve, though single readings can be large; an effect the other way counts as inactive or inconclusive. Potency is the fitted concentration of half-maximal effect.
SMILES,TDP-43 yeast inh,Mito fusion act,aSyn yeast inh,Abeta rescue,FUS yeast rescue
Cc1ccc[n+](CC(=O)Nc2ccc([N+](=O)[O-])cc2)c1,8.9µM*,-4%,-11%,i,i
COc1ccc(Oc2ncnc3sccc23)cc1,?,2%,-6%,i,i
O=C(NCc1ccc(Cl)cc1)C1CCN(S(=O)(=O)c2ccc3c(c2)CCCN3C(=O)C2CCC2)CC1,23%,.,.,i,i
Cc1cccc(C)c1NC(=O)CSc1nnc(-c2ccco2)c(-c2ccco2)n1,22µM*,2%,7%,i,i
CCCc1cc(=O)[nH]c2nnc(SCC(=O)Nc3ccc(OC)cc3)n12,23%,.,.,i,i
COc1ccc(N=Nc2nc3ccc(Br)cc3n2C)cc1,13µM*,-5%,-15%,i,i
Fc1ccc(Cn2nnnc2C(c2ccc(Cl)cc2)N2CCSCC2)cc1 (stereo unspecified),35µM*,20%,10%,i,i
CC(=C/c1ccccc1)/C=N/n1c(-c2ccco2)n[nH]c1=S,11µM*,10%,.,i,i
CC(C)c1cc(-c2cc(C(=O)NCc3ccccc3)on2)nc(NCC2CC2)n1,16µM*,-109%,?,i,i
C=CCn1c(SCC(=O)C(C)(C)C)nnc1-c1cccs1,8%,1%,1%,i,i
O=C1c2ccccc2S(=O)(=O)c2cc(C(=O)N3CCN(c4ccc(Cl)cn4)CC3)ccc21,20µM*,.,6%,i,i
CCc1ccccc1N1CC(c2nc3ccccc3n2CCOc2ccc(Cl)c(C)c2)CC1=O (stereo unspecified),-11%,.,.,i,25µM*
Cc1cc(C)n2nc(SCc3ccc(F)cc3Cl)nc2n1,11µM*,7%,-17%,i,i
COC(=O)[C@]12C[C@H](CC(=O)NCc3cccc4ccccc34)C(=O)N(Cc3ccc(Cl)cc3Cl)C1=C[C@H](COCc1ccccc1)O[C@@H]2C,.,.,.,.,i
CN(C)c1cc(-c2ccc(Br)cc2)oc(=O)c1Cl,7.9µM*,2%,2%,i,i
COc1ccc([C@H]2CC(=O)C=C(c3ccc(C)c([N+](=O)[O-])c3)C2)cc1,35µM*,?,2%,i,?
NCCCN(Cc1ccc(Cl)c(Cl)c1)c1ccccn1,.,.,-1%,.,.
O=C(O/N=C1\CCCc2ccccc21)c1cccc(Cl)c1,5µM*,18%,1%,i,i
c1cc2cc(-c3c(-c4ccc5c(c4)OCO5)noc3-c3ccsc3)ccc2[nH]1,-1%,-10%,-3%,i,i
Cc1cc(Cl)ccc1OCC(=O)N(Cc1ccc(N(C)C)cc1)CC1CCCO1 (stereo unspecified),3%,.,.,i,i
CCOC(=O)c1c(NC(=O)CSc2nnc(C)s2)sc2c1CCN(C)C2,-2%,6%,-5%,i,25µM*
S=C(Nc1ccccc1)N1CCOCC1,-14%,4%,0%,i,i
CCOc1ccc2oc(=O)cc(CN3CCN(C(=O)c4ccc(Cl)cc4)CC3)c2c1,28%,.,.,i,?
Cc1ccc(-c2nc(C3CCCN(S(=O)(=O)c4ccc(C)c(C)c4)C3)no2)cc1 (stereo unspecified),.,.,.,.,i
O=C(NCCN1C(=O)C2C3C=CC(C3)C2C1=O)c1cc(Cl)cc(Cl)c1 (stereo unspecified),.,.,.,.,i
SMILES,TDP-43 yeast inh,Mito fusion act,aSyn yeast inh,Abeta rescue,FUS yeast rescue
Cc1cc2oc(C(=O)Nc3ccc(S(=O)(=O)N(C)c4ccccc4)cc3)cc(=O)c2cc1C,23%,.,.,i,i
CCN(CC)c1ccc(NS(=O)(=O)c2cc(-c3onc(C)c3C)ccc2OC)c(C)c1,-3%,.,.,i,i
COC(=O)c1cc(C)nc2c1c(=O)nc(SCc1c(C)cc(C)cc1C)n2C1CC1,?,.,.,i,i
O=C(Cc1cccs1)NC1CC(=O)N(c2ccccc2)C1 (stereo unspecified),28%,.,.,i,i
COc1ccc(-n2cnc3scc(-c4ccc(OC)c(OC)c4)c3c2=O)cc1,0%,4%,1%,i,i
COc1cc2c(NC3CCN(C)CC3)nc(N3CCCCC3)nc2cc1OCCOCCN1CCCC1,.,.,6%,.,.
CCCCNC(=S)N1CCN(C(c2ccccc2)c2ccccc2)CC1,1%,?,1%,i,i
COc1ccc(CCNC(=O)c2cc(=O)c3cc(C)c(C)cc3o2)cc1OC,22%,.,.,i,i
C/C(Cl)=C\Cn1c(O)c(N=NC(N)=S)c2ccccc21,18µM*,-8%,14%,i,i
CCOC(=O)Cn1nc(/C=C/c2ccc(C(C)C)cc2)ccc1=O,20µM*,-5%,18%,i,?
CN1c2ccccc2-c2nc3ccccc3n2C1c1cccs1 (stereo unspecified),7.1µM*,?,-35%,i,i
S=C1NCN(Cc2ccco2)CN1CCc1ccccc1,?,-4%,3%,14µM*,i
COC(=O)C[C@H]1CC[C@H]2[C@@H](COc3ccc(NC(=O)Nc4ccccc4)cc3C(=O)N2C)O1,.,.,.,.,i
COc1ccc(NC(=O)c2ncoc2-c2ccco2)cc1Cl,8%,.,.,i,i
COc1cc(CNn2c(C)n[nH]c2=S)cc(Br)c1OCc1ccc(F)cc1,35µM*,?,3%,i,i
O=C(c1ccc(F)cc1)C1CCN(C(=O)c2c(F)cccc2F)CC1,?,2%,10%,?,i
O=[N+]([O-])c1ccc(Sc2ccncn2)c([N+](=O)[O-])c1,35µM*,.,2%,i,i
CCc1ccccc1-n1c(C)nc2cc(C(=O)NCCc3ccc(Cl)cc3)ccc21,32µM*,.,.,i,?
Cc1ccc(CN=c2c([N+](=O)[O-])nn(-c3ccc(Cl)cc3)n2O)cc1,11µM*,0%,13%,?,i
NC(Cc1ccc(Cl)cc1)c1csc(NC(=O)NCC2CCCCC2)n1 (stereo unspecified),?,.,-43%,i,25µM*
CC(=O)Oc1ccc(-c2nc(-c3ccccc3)no2)cc1,.,.,-68%,.,.
COc1ccc(C(=O)NC(=S)NNC(=O)[C@H]2C[C@@H]2c2ccccc2)cc1OC,28%,-15%,18µM*,?,i
O=C(Nc1ccccc1N1CCCCC1)c1ccc([N+](=O)[O-])o1,16%,5.6µM*,-9%,i,i
CCCCOCc1cc(CN2CCN(c3cccc(Cl)c3)CC2)c(O)c2ncccc12,-57%,.,.,i,?

# Source: PubChem (National Center for Advancing Translational Sciences (NCATS))
